The structures appear in SMILES notation. Where a structure was tested more than once in an assay, its records may differ in their call. Calls of active or inactive are those of the source. Where a call stands in place of a potency, no number is given. The call rests on the fitted dose curve; in most records, active means well fitted curve in the direction sought with a large enough effect in the signal ratio in the repeat runs (not every such curve was filed as active); inconclusive means weak or mixed curves, or effect the other way; inactive means no such curve, though single readings can be large or run the other way; the % refers to the signal ratio.
Potency means the concentration at half of the fitted maximal effect.

Chain of Estrogen receptor (Homo sapiens) (P03372 whole entry, looked up): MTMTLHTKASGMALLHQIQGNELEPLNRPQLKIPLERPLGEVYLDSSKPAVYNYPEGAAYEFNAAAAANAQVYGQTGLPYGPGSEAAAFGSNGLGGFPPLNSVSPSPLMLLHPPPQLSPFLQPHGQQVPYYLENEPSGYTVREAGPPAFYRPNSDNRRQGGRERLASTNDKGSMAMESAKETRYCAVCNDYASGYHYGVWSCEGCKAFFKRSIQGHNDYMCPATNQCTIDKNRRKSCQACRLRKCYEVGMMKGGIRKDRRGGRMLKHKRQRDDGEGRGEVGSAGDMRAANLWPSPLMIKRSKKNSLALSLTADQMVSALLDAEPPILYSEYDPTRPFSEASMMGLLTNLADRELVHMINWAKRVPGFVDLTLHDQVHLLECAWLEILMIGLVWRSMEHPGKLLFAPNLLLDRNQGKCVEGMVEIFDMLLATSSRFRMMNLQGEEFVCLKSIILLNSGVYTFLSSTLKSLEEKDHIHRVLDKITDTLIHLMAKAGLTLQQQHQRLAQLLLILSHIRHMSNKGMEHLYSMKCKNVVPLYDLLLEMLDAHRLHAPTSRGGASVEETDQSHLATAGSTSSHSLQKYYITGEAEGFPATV

The target in this assay is Estrogen receptor (Homo sapiens) (UniProt P03372). Nature of the assay: qHTS assay to identify small molecule antagonists of the estrogen receptor alpha (ER-alpha) signaling pathway (AID 743069). Particulars: HEK293 ER-alpha-UAS-bla, beta-lactamase ratio, antagonist mode; series mostly up to 69.4 µM. The source says:
National Center for Advancing Translational Sciences [NCATS]
NIH Chemical Genomics Center [NCGC]
U.S. Environmental Protection Agency [EPA]
National Institutes of Environmental Health Sciences [NIEHS]
National Toxicology Program [NTP]
U.S. Food and Drug Administration [FDA]
Estrogen receptor (ER), a nuclear hormone receptor, plays an important role in development, metabolic homeostasis and reproduction. Two subtypes of ER, ER-alpha and ER-beta have similar expression patterns with some uniqueness in both types. Endocrine disrupting chemicals (EDCs) and their interactions with steroid hormone receptors like ER causes disruption of normal endocrine function. To identify the compounds that inhibit ER signaling, an ER-alpha-UAS-bla GripTiteTM cell line (Invitrogen, Carlsbad, CA, USA) containing a beta-lactamase reporter gene under the control of an Upstream Activator Sequence (UAS) stably integrated into HEK293 cells was used to screen the Tox21 10K compound library.
Tox21 Assay Protocol Summary:
ER-alpha-bla cells were cultured in assay medium containing 2% charcoal stripped FBS overnight in the culture flasks before the assay was performed. The cells were dispensed at 5,000 cells/5 uL of assay medium per well into black wall/clear-bottom 1536-well plates using a Multidrop Combi (ThermoFisher Scientific, Waltham, MA) dispenser. After the assay plates were incubated at a 37C and 5% CO2 for 4 hr, 23 nL of compounds dissolved in DMSO, positive controls or DMSO only was transferred to the assay plate by a Pintool station (Kalypsys, San Diego, CA), followed by addition of 1 uL of 17beta-estradiol in assay medium using a Flying Reagent Dispenser (Aurora Discovery, San Diego, CA). The plates were incubated at 37C and 5% CO2 for 18 hr. Then 1 uL of LiveBLAzerTM B/G FRET substrate was added using a Flying Reagent Dispenser, the plates were incubated at room temperature for 2 hours, and fluorescence intensity was measured by an Envision plate reader (PerkinElmer, Shelton, CT).
As for `CC(=O)C(C)C`, the Potency result is “inactive”.

For the molecule `C=CC(=O)NCOCCCC`, the Potency entry was “inactive”.

Consider `CC1(C)C(=O)N(Cl)C(=O)N1Cl`, for which the Potency result is “inactive”.

For the molecule `O=C1CCCCCCCCCCC1`, the Potency result is “inactive”.

Consider `CC(=O)Nc1ccc(CC(=O)O)cc1`, for which the Potency result is “inactive”.

As to `N[C@@H](Cc1cc(I)c(Oc2ccc(O)c(I)c2)c(I)c1)C(=O)O`, the Potency is 23.9 µM [inconclusive] (active) and inactive.

In the case of `Cc1ccc(Cl)cc1`, the Potency result was “inactive”.

For `Cc1ccccc1C=O`, the Potency result was “inactive”.

For the molecule `OCC(CO)(CO)CO`, the Potency entry was “inactive”.

For `C1CCCNCC1`, the Potency entry is “inactive”.

As for `Cc1nnc(NS(=O)(=O)c2ccc(N)cc2)s1`, the Potency entry is “inactive”.

As to `Cc1cc(C)c(O)c(C)c1`, the Potency result was “inactive”.

For `CCc1cccc(O)c1`, the Potency result is “inactive”.

Turning to `O=C(Cl)c1ccc(C(=O)Cl)cc1`, the Potency result was “inactive”.

For the molecule `OB(O)O`, the Potency result was “inactive”.

Take `CCOC(=O)c1ccc(O)cc1`: the Potency result was “inactive”.

Take `CC(C)=CCC/C(C)=C/C=O`: the Potency result was “inactive”.

For the molecule `C[Si](C)(C)N[Si](C)(C)C`, the Potency result was “inactive”.

For the molecule `CC(C)(CO)CO`, the Potency result was “inactive”.

Regarding `OC[C@H]1O[C@@H](Oc2ccc(O)cc2)[C@H](O)[C@@H](O)[C@@H]1O`, the Potency result was “inactive”.

With `Cc1ccc(C(C)C)cc1`, the Potency result was “inactive”.

With `O=Cc1ccc(CO)o1`, the Potency entry was “inactive”.

Turning to `CC(=O)CC(=O)N(C)C`, the Potency entry was “inactive”.

With `CCCCC(=O)O`, the Potency entry was “inactive”.

With `CCCCCCCCCCCC(=O)N(C)CC(=O)O`, the activity, negative = inhibition was -5.64% [at 6.71 µM] (inactive).

Turning to `CCCN(CCC)C(=O)SCC`, the Potency result was “inactive”.

With `CC(=O)OC(C)(C)C1CC=C(C)CC1` (stereo not given), the Potency result is “inactive”.

With `Cc1ccc([N+](=O)[O-])cc1N`, the Potency result was “inactive”.

On to `COc1ccc(N)c(OC)c1`, for which the Potency result is “inactive”.

On to `Nc1cccc(N)n1`, for which the Potency result was “inactive”.

As to `COC(=O)CCCCC(=O)OC`, the Potency result was “inactive”.

Regarding `Nc1cccc(C(F)(F)F)c1`, the Potency result was “inactive”.

Regarding `C=CC(C)(C)C`, the Potency result is “inactive”.

For the molecule `Cc1ccncc1`, the Potency result is “inactive”.

Consider `N#CCC(=O)O`, for which the Potency result is “inactive”.

With `O=C(c1ccccc1)c1ccc(O)c(O)c1O`, the Potency entry is “inactive”.

On to `COCN(COC)c1nc(N(COC)COC)nc(N(COC)COC)n1`, for which the Potency entry is “inactive”.

As for `CCCCCCCCCCCCCC(=O)O`, the Potency entry was “inactive”.

Regarding `CCCCCCCCO`, the Potency result is “inactive”.

On to `CN=C(NC#N)NCCSCc1nc[nH]c1C`, for which the Potency result is “inactive”.
